Test [1] deals with XIP peptide (Xip251-270) binding. Nature of the test: small-molecule binders of XIP peptide, primary screen, biochemical, small-molecule microarray, fluorescence 635/667 nm, 0.1 µg/mL protein (AID 1182). To be noted: fluorescent protein binding, 635 nm, higher = more signal, called active from +8 up or from −8 down.
The subject of test [2] is XIP peptide (Xip251-270). Nature of the test: small-molecule binders of XIP peptide, primary screen, biochemical, small-molecule microarray, fluorescence 635/667 nm, 0.5 µg/mL protein (AID 1183). The note with it: small-molecule microarray binding, fluorescence 635 nm; higher = more signal.
Test [3] in a line: Plasmodium falciparum growth inhibition, primary screen, strain 3D7, DAPI fluorescence, 100 nL (AID 1184).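 Also: parasites grown inside human red blood cells in medium with human serum.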 To be noted: P. falciparum 3D7 growth, 3 d, higher = more signal.
The target of test [4] is Homeobox protein Hox-A13 (Mus musculus) (UniProt Q62424). Nature of the test: inhibitors of HoxA13-DNA binding, primary screen, biochemical, fluorescence polarization, labeled oligonucleotide (AID 1185). To be noted: 15 min, higher = more signal, called active from +8 up or from −8 down. In general terms: Fluorescence polarisation rises when a labelled molecule tumbles more slowly, as on binding a larger partner.

The nature of test [5]: inhibitors of hydroxyurea-induced Chk1 phosphorylation, primary screen, imaging, HeLa, phospho-Chk1 antibody, percent positive cells (AID 1186). To be noted: hydroxyurea-induced phospho-Chk1 immunofluorescence imaging, higher = more signal.
Test [6] in a line: inhibitors of hydroxyurea-induced Chk1 phosphorylation, primary screen, imaging, HeLa, phospho-Chk1 nuclear intensity (AID 1187). The note with it: hydroxyurea-induced phospho-Chk1 immunofluorescence imaging, higher = more signal.

Calls of active or inactive are those of the source. Unless noted, no rule for the calls is given here.

Sequence of Homeobox protein Hox-A13 (Mus musculus) (Q62424 whole entry, looked up): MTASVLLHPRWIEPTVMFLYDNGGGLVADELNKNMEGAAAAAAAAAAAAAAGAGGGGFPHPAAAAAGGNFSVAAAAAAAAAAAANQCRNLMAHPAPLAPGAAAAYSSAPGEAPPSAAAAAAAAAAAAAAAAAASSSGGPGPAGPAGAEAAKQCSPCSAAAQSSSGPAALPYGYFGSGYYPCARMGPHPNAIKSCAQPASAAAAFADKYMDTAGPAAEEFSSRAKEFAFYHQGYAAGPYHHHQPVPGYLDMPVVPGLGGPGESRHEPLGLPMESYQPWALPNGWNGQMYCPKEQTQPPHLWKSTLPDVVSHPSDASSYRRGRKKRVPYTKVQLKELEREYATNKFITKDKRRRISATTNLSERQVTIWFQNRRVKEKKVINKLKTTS

Consider `CCCC[C@@H]1C[C@H]1[C@@H](NC(=O)c1ccccc1)c1ccc(C(=O)OC)cc1`, for which the composite z-score is -0.0225 (inactive) in test [1] and 0.221 in test [2]. Moreover, the z-score was -0.0079 in test [3], -3.64 (inactive) in test [4], 0.665 (inactive) in test [5] and 0.454 (inactive) in test [6].
As for `C=C(CC1([C@@H](NP(=O)(c2ccccc2)c2ccccc2)[C@H]2C[C@@H]2CCCC)CC1)c1ccccc1`, the results for the composite z-score in test [1] and in test [2] were -0.0402 (inactive) and 0.143, respectively. Moreover, the z-score in test [3] was -0.548; in test [4] it was -2.33 (inactive); in test [5] it was 0.779 (inactive); in test [6] it was 1.12 (inactive).
Turning to `C[N+](C)(C)CCCC[C@@H]1NC(=O)[C@H]2C[C@@H](C(=O)NCCCCCCNC(=O)CS)[C@@H](c3cccc(OCCO)c3)N2C1=O`, the composite z-score in test [1] is 0.173 (inactive); in test [2], 0.487. In addition, the z-score was -0.135 in test [3], -1.87 (inactive) in test [4], 0.964 (inactive) in test [5] and 1.2 (inactive) in test [6].
Consider `[N-]=[N+]=NCc1ccccc1C[C@]1(C(N)=O)COC(c2ccc(OCCCO)cc2)=N1`, for which the composite z-score in test [1] was 0.154 (inactive); in test [2], 0.817. The z-score is -0.486 in test [3], -4.67 (inactive) in test [4], -0.913 (inactive) in test [5] and -0.959 (inactive) in test [6].
Turning to `C=CCNC(=O)[C@@H]1[C@H]2C(=O)O[C@H](c3ccccc3)[C@H](c3ccccc3)N2[C@H](c2ccc(O)cc2)[C@@]12C(=O)Nc1ccc(C#CCNC(N)=O)cc12`, the composite z-score in test [1] was 0.33 (inactive); in test [2] it was 0.0915. In addition, the z-score in test [3] was -0.1; in test [4] it was -3.36 (inactive); in test [5] it was -0.0873 (inactive); in test [6], -0.0078 (inactive).
Take `CCCC=C(CCC)[C@@H](NC(=O)c1cccs1)c1ccc(C(F)(F)F)cc1`: the composite z-score is 0.0798 (inactive) in test [1] and 0.477 in test [2]. Also, the z-score is -1.65 in test [3], -2.14 (inactive) in test [4], 0.247 (inactive) in test [5] and 0.201 (inactive) in test [6].
Consider `CCCC[C@@H]1C[C@H]1[C@@H](NC(=O)c1ccco1)c1ccccc1C(F)(F)F`, for which the composite z-score is 0.259 (inactive) in test [1] and -0.623 in test [2]. In addition, the z-score in test [3] was -0.7; in test [4], 2.24 (inactive); in test [5] it was 0.445 (inactive); in test [6] it was -0.353 (inactive).
In the case of `C=C[C@@H](COC(=O)OC(C)(C)C)N(Cc1ccc(OC)cc1)S(=O)(=O)c1ccc(Br)cc1`, the composite z-score in test [1] is 0.323 (inactive); in test [2] it was 0.219. For the same molecule, the z-score in test [3] was 0.605; in test [4], -0.981 (inactive); in test [5], 0.344 (inactive); in test [6], 0.447 (inactive).
In the case of `CCC[C@@H]1C[C@@]1(CCC)[C@@H](NC(=O)c1ccccc1)c1cccc(Cl)c1`, the composite z-score in test [1] was 0.11 (inactive); in test [2], -0.211. For the same molecule, the z-score in test [3] is -0.348; in test [4] it was 2.13 (inactive); in test [5], -0.769 (inactive); in test [6], -0.608 (inactive).
As to `COc1ccc(CCNC(=O)[C@@]2(C)c3ccccc3C(=O)N(C(C)C)[C@H]2c2ccc(CO)cc2)cc1`, the composite z-score is -0.15 (inactive) in test [1] and 0.388 in test [2]. Besides, the z-score is -0.57 in test [3], -2.77 (inactive) in test [4], 0.0394 (inactive) in test [5] and -0.33 (inactive) in test [6].
With `O=C1O[C@H](c2ccccc2)[C@H](c2ccccc2)N2[C@H]1[C@@H](C(=O)N1CCCCCCC1)[C@]1(C(=O)Nc3ccc(C#CC4=CCCCC4)cc31)[C@H]2c1ccc(OCCO)cc1`, the composite z-score in test [1] was 2.27 (inactive); in test [2], 0.77. The z-score in test [3] is -2.33; in test [4] it was -15.4 (active); in test [5], 0.606 (inactive); in test [6], 1.04 (inactive).
With `C=CCOC(=O)[C@H]1[C@@H]2C(=O)O[C@@H](c3ccccc3)[C@@H](c3ccccc3)N2[C@@H](c2ccc(OCCOC(=O)[C@H]3C[C@H]4C(=O)N[C@@H](CCCCN(C)C)C(=O)N4[C@H]3c3ccc(O)cc3)cc2)[C@]12C(=O)Nc1ccc(I)cc12`, the figures for the composite z-score in test [1] and in test [2] were 0.768 (inactive) and 0.791, respectively. Also, the z-score in test [3] was -0.193; in test [4] it was -4.89 (inactive); in test [5] it was 0.622 (inactive); in test [6] it was -0.163 (inactive).
As to `CN(C)CCCC[C@@H]1NC(=O)[C@H]2C[C@@H](C(=O)NCCCCCCN)[C@@H](c3ccc(O)cc3)N2C1=O`, the composite z-score in test [1] is 1.38 (inactive); in test [2], 0.785. For the same molecule, the z-score in test [3] is -0.135; in test [4], -1.16 (inactive); in test [5] it was 0.323 (inactive); in test [6], 0.362 (inactive).
As for `COc1ccc([Si](C)(C)[C@@H]2[C@@H](CC(=O)N3CCC[C@H]3CO)O[C@]3(C(=O)N(c4ccccc4)c4ccccc43)[C@H]2C)cc1`, the composite z-score in test [1] was -0.152 (inactive); in test [2], 0.591. In addition, the z-score is -0.831 in test [3], -5.71 (inactive) in test [4], -0.845 (inactive) in test [5] and -1.31 (inactive) in test [6].
Turning to `C[N+](C)(C)CCCCNC(=O)[C@H]1C[C@H]2C(=O)N3CCC[C@H]3C(=O)N2[C@H]1c1cccc(OCCO)c1`, the figures for the composite z-score in test [1] and in test [2] were 0.265 (inactive) and -0.465, respectively. The z-score was 1.2 in test [3], -2.27 (inactive) in test [4], -0.302 (inactive) in test [5] and -0.124 (inactive) in test [6].
Consider `O=C(NCCN1CCOCC1)C1N=C(c2ccc(OCCCO)cc2)N(c2ccccc2)O1` (stereo unspecified), for which the results for the composite z-score in test [1] and in test [2] were 2.46 (inactive) and 0.738, respectively. In addition, the z-score was -0.122 in test [3], -1.6 (inactive) in test [4], -0.227 (inactive) in test [5] and -0.0873 (inactive) in test [6].
On to `CCc1cccc(NC(=O)O[C@H]2[C@H](OC(=O)Nc3ccccc3-c3ccccc3)[C@@H](OC(=O)Nc3ccccc3-c3ccccc3)[C@@H](OC)O[C@@H]2CO)c1`, for which the composite z-score was 1.04 (inactive) in test [1] and 0.859 in test [2]. In addition, the z-score is -1.8 in test [3], -2.99 (inactive) in test [4], 0.167 (inactive) in test [5] and 0.62 (inactive) in test [6].
In the case of `CN(C)CCCCCCNC(=O)[C@H]1C[C@H]2C(=O)N3CCC[C@H]3C(=O)N2[C@H]1c1ccc(O)cc1`, the composite z-score in test [1] is 1.75 (inactive); in test [2], 0.926. Moreover, the z-score in test [3] was -1.15; in test [4] it was -0.246 (inactive); in test [5], -0.0982 (inactive); in test [6], 0.307 (inactive).
For the molecule `O=C(c1ccccc1)N1C(=O)[C@@]2(Cc3ccccc31)N=C(c1ccc(OCCCO)cc1)O[C@H]2c1ccccc1`, the composite z-score in test [1] is 1.68 (inactive); in test [2], 0.841. Also, the z-score in test [3] was -2.09; in test [4], -5.9 (inactive); in test [5], 0.0794 (inactive); in test [6], 0.255 (inactive).
Take `COCC(=C=CC[C@@H](O)c1cccc(OCCO)c1)C[C@@H](O)c1ccccn1`: the composite z-score is 1.36 (inactive) in test [1] and 0.141 in test [2]. For the same molecule, the z-score in test [3] was -1.2; in test [4], -4.8 (inactive); in test [5] it was -1.08 (inactive); in test [6], -0.725 (inactive).
For the molecule `COCCOC(=O)N1C(=O)[C@@]2(c3cc(C#CC4(O)CCCCCC4)ccc31)[C@H](c1ccccc1OCCO)N1[C@H](c3ccccc3)[C@H](c3ccccc3)OC(=O)[C@H]1[C@@H]2C(=O)N1CCN(c2ncccn2)CC1`, the composite z-score is -0.0186 (inactive) in test [1] and 0.744 in test [2]. The z-score in test [3] was -2.23; in test [4] it was -0.571 (inactive); in test [5], -0.353 (inactive); in test [6] it was -0.189 (inactive).
Regarding `CC(C)[Si]1(C(C)C)O[C@@H](c2ccccc2)c2cc(-c3ccc(-c4ccc(Cl)c(Cl)c4)o3)nc(-c3ccccc3)c21`, the composite z-score in test [1] is -0.142 (inactive); in test [2], 0.6. Moreover, the z-score in test [3] was 0.283; in test [4] it was -1.68 (inactive); in test [5], 0.025 (inactive); in test [6] it was -0.606 (inactive).
As for `C=CCNC(=O)[C@H]1[C@@H]2C(=O)O[C@@H](c3ccccc3)[C@@H](c3ccccc3)N2[C@@H](c2ccccc2OCCO)[C@]12C(=O)Nc1ccc(C#CCCO)cc12`, the composite z-score in test [1] was 0.749 (inactive); in test [2], 0.369. Further, the z-score in test [3] is -2.08; in test [4], -3.91 (inactive); in test [5], -0.677 (inactive); in test [6] it was -1.24 (inactive).
On to `CO[C@H]1O[C@H](CO)[C@@H](OC(=O)Nc2cccc(F)c2)[C@H](OC(=O)Nc2ccccc2)[C@@H]1OC(=O)Nc1ccccc1`, for which the composite z-score in test [1] was 1.23 (inactive); in test [2] it was 0.82. Further, the z-score in test [3] is -1.26; in test [4], -6.57 (inactive); in test [5], 0.108 (inactive); in test [6], 0.358 (inactive).
For `C=CC(=C)[C@H]1Oc2ccccc2S(=O)(=O)N2CCC[C@@H]12`, the composite z-score in test [1] was 0.323 (inactive); in test [2], -0.253. The z-score in test [3] is -0.0753; in test [4] it was -1.9 (inactive); in test [5], 0.142 (inactive); in test [6] it was 0.342 (inactive).
Regarding `C=CCN1C(=O)[C@@]2(CC=C)N=C(c3ccc(OCCCO)cc3)O[C@H]2c2ccccc21`, the composite z-score is 0.881 (inactive) in test [1] and 0.751 in test [2]. For the same molecule, the z-score in test [3] was -1.99; in test [4], -2.65 (inactive); in test [5], -0.772 (inactive); in test [6], -0.86 (inactive).
